We go through eight compounds from the supplement of paper PMC7156485.

SMILES strings stand for the structures. ± gives the standard deviation of the averaged measurements.

Conditions in all cases: concentration: 10 µM; 24 h
The subject of experiment [1] is HCC1569. Nature of the experiment: cell number relative to DMSO (% of DMSO); higher = more cells (less growth inhibition / toxicity). Summed up: (§1)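 After 24 h at 37 °C with compounds at 10 µM, in triplicate, HCC1569 and TDF cells were fixed with 3.7% formaldehyde. Immunostaining used a rabbit anti-H1.0 antibody and an AlexaFluor 647 secondary, with DAPI, and six fields per well were imaged at ×10. H1.0 nuclear intensity or cell number is presented as percent of the plate control, from the median of replicates, with HCC1569 values smoothed for positional effects.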

In experiment [2] the test system is TDF. Described as above. In a few lines:
as §1

Experiment [3] has as its system TDF. The experiment in a line: H1.0 immunofluorescence intensity relative to DMSO (% of DMSO); higher = stronger H1.0 induction, active = 120 or more. Summed up: as §1
The subject of experiment [4] is HCC1569. The experiment in a line: H1.0 immunofluorescence intensity relative to DMSO (% of DMSO); higher = stronger H1.0 induction, active = 140 or more. In a few lines: as §1
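For H1.0 immunofluorescence intensity relative to DMSO in this document: TDF is a line of transformed human dermal fibroblasts of mesenchymal origin.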
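For cell number relative to DMSO in this document: TDF denotes transformed human dermal fibroblasts of mesenchymal origin.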

Turning to `Cc1c2ccncc2c(C)c2c1[nH]c1ccccc12` [Ellipticine], the cell number in the experiment on HCC1569 [1] was found to be 69.4 ± 8.6; with TDF [2], 39.3 ± 6.6. The H1.0 immunofluorescence intensity was 104 (inactive) with TDF [3] and 194 (active) in the experiment with HCC1569 [4].

For `CCC(C(=O)O)C1CCC(C)C(C(C)C(O)C(C)C(=O)C(CC)C2OC3(C=CC(O)C4(CCC(C)(C5CCC(O)(CC)C(C)O5)O4)O3)C(C)CC2C)O1` (stereo not given) [Salinomycin], the cell number in the experiment on HCC1569 [1] worked out at 87.1; in the experiment with TDF [2], 87.7. For the same compound, the H1.0 immunofluorescence intensity with TDF [3] is 111 (inactive); in the experiment with HCC1569 [4] it was 110 (inactive).

Take `CC1OC1P(=O)([O-])[O-].[Na+].[Na+]` (stereo not given) [Phosphomycin disodium]: the cell number in the experiment on HCC1569 [1] stood at 100; in the experiment on TDF [2], 91.3. The H1.0 immunofluorescence intensity with TDF [3] and with HCC1569 [4] was 101 (inactive) each time.

As to `CC1CCC2(NC1)OC1CC3C4CC=C5CC(O)CCC5(C)C4CCC3(C)C1C2C` (stereo not given) [Solasodine], the cell number in the experiment on HCC1569 [1] came out at 102; in the experiment on TDF [2], 97.4. Further, the H1.0 immunofluorescence intensity in the experiment with TDF [3] is 100 (inactive); in the experiment on HCC1569 [4] it was 89.2 (inactive).

On to `CN1C(=O)C23CC4=CC=CC(O)C4N2C(=O)C1(CO)SS3` (stereo not given) [Gliotoxin], for which the cell number in the experiment on HCC1569 [1] came out at 0.969; in the experiment with TDF [2], 0.3.

With `Cl.Clc1ccc(N2CCN(Cc3c[nH]c4ncccc34)CC2)cc1` [L-745,870 hydrochloride], the cell number in the experiment on HCC1569 [1] worked out at 99.5; in the experiment on TDF [2] it was 90.2. In addition, the H1.0 immunofluorescence intensity is 115 (inactive) in the experiment on TDF [3] and 102 (inactive) in the experiment on HCC1569 [4].

For `Cl.NCC(O)c1ccc(O)cc1` (racemic), the cell number with HCC1569 [1] worked out at 99.3; in the experiment with TDF [2] it was 106. Besides, the H1.0 immunofluorescence intensity with TDF [3] is 93.6 (inactive); with HCC1569 [4] it was 93.1 (inactive).

Consider `C[N+]1(C)C2CC(OC(=O)C(CO)c3ccccc3)CC1C1OC12.[Br-]` (single isomer, unassigned; (-)) [(-)-Scopolamine methyl bromide], for which the cell number in the experiment on HCC1569 [1] stood at 104; with TDF [2], 98.8. For the same compound, the H1.0 immunofluorescence intensity with TDF [3] is 95.7 (inactive); in the experiment on HCC1569 [4], 101 (inactive).
